Measured values as given in PubChem BioAssay AID720597 (Broad Institute, 2013).
Results with a measured potency or affinity are listed apart. Activity calls are given as the source filed them.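 Rule for the calls: active = fitted half-maximal dose no more than twice the top valid tested dose, for compounds that lower signal; inconclusive = fit invalid, or curve flat with activity between -70 and -30; inactive = potency past limit, curve flat within ±30, or signal increasing.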

target: NAD-dependent protein deacylase sirtuin-5, mitochondrial (Homo sapiens) (UniProt Q9NXA8); assay: blockers of sirtuin-5 peptide desuccinylation – biochemical, fluorescence imaging, cherry-pick, set 6, dose response (AID 720597); conditions: Purified SirT5, succinyl-peptide-AMC/trypsin fluorescence; series mostly up to 15 µM;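 note: lower AMC signal can also come from blocking the trypsin step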
Sequence (Q9NXA8 whole entry, looked up): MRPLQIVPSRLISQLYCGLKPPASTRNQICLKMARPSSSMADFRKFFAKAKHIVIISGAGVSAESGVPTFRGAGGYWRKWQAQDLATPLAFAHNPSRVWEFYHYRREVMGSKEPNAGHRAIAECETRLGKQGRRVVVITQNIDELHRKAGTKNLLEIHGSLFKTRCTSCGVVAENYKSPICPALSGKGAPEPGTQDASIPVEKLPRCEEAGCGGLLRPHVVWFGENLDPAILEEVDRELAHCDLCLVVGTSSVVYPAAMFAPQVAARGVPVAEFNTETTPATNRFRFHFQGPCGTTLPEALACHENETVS

Question: With `COc1ccc(S(=O)(=O)N(C)C[C@H]2Oc3ccc(NC(=O)NC4CCCCC4)cc3C(=O)N([C@@H](C)CO)C[C@@H]2C)cc1` as the compound, how does the outcome read?
Answer: inactive

Question: How did the outcome turn out when `O=C(CN1CCOCC1)NCC[C@H]1CC[C@@H](NS(=O)(=O)c2ccc(Cl)cc2)[C@@H](CO)O1` was run?
Answer: inactive

Question: Which outcome does the source give for `COc1ccc(C#Cc2ccc([C@H]3[C@H](CO)N4C(=O)CN(C(=O)c5cccnc5)C[C@@H]34)cc2)cc1` here?
Answer: inactive

Question: How did the outcome turn out when `CC(C)CC#Cc1ccc2c(c1)O[C@H](CN(C)C(=O)C1CCCCC1)[C@@H](C)CN([C@H](C)CO)S2(=O)=O` was run?
Answer: inactive

Question: `CCCC#Cc1ccc2c(c1)O[C@H](CN(C)C(=O)c1ccccc1F)[C@@H](C)CN([C@@H](C)CO)S2(=O)=O` was tested. Which outcome did it give?
Answer: inactive

Question: How did the outcome turn out when `O=C(CN1CCOCC1)N1CC[C@H]2[C@H](CO)Nc3ccc(-c4ccc(F)cc4)cc3[C@H]21` was run?
Answer: inactive

Question: For `CC(C)CC#Cc1ccc2c(c1)O[C@H](CN(C)C(=O)CC1CC1)[C@@H](C)CN([C@@H](C)CO)S2(=O)=O`, which outcome is on record?
Answer: inactive

Question: For `C[C@H]1CN([C@@H](C)CO)C(=O)Cc2cc(NC(=O)CCCCCC(=O)Nc3ccccc3N)ccc2O[C@@H]1CN(C)Cc1ccc(Oc2ccccc2)cc1`, which outcome is on record?
Answer: inactive

Question: For `CN(C)CC(=O)N1[C@H](CO)[C@@H](c2ccccc2)C12CN(C(=O)C1CCCC1)C2`, which outcome is on record?
Answer: inactive

Question: With `O=S(=O)(c1ccc(F)cc1)N1CCCCN2[C@H](CO)[C@H](c3ccc(-c4ccccc4F)cc3)[C@@H]2C1` as the compound, how does the outcome read?
Answer: inactive

Question: With `C[C@@H]1CN([C@@H](C)CO)S(=O)(=O)c2ccc(C3=CCCCC3)cc2O[C@H]1CN(C)S(=O)(=O)c1ccc(F)cc1` as the compound, how does the outcome read?
Answer: inactive

Question: With `C[C@@H]1CN([C@@H](C)CO)C(=O)c2cc(NS(C)(=O)=O)ccc2O[C@@H](C)CCCCO[C@@H]1CN(C)C` as the compound, how does the outcome read?
Answer: inactive

Question: With `C[C@@H]1CN([C@@H](C)CO)C(=O)c2cccc(NC(=O)c3nc4ccccc4s3)c2O[C@H]1CN(C)Cc1ccc(C(F)(F)F)cc1` as the compound, how does the outcome read?
Answer: inactive

Question: `C[C@H](CO)N1C[C@H](C)[C@@H](CN(C)Cc2ccc(Cl)c(Cl)c2)Oc2c(NC(=O)c3ccc(-c4nccs4)cc3)cccc2C1=O` was tested. Which outcome did it give?
Answer: inactive

Question: Which outcome does the source give for `Cc1ccc(S(=O)(=O)N(C)C[C@H]2Oc3ccc(NC(=O)Cn4cnnn4)cc3CC(=O)N([C@@H](C)CO)C[C@H]2C)cc1` here?
Answer: inactive

Question: How did the outcome turn out when `C[C@@H]1CN([C@H](C)CO)S(=O)(=O)c2ccc(C3=CCCCC3)cc2O[C@H]1CN(C)C(=O)Nc1ccc2c(c1)OCO2` was run?
Answer: inactive

Question: With `C[C@@H]1CN([C@H](C)CO)S(=O)(=O)c2ccc(-c3cccc(F)c3)cc2O[C@@H]1CN(C)S(=O)(=O)c1ccc(F)cc1` as the compound, how does the outcome read?
Answer: inactive

Question: For `C[C@@H]1CN([C@@H](C)CO)C(=O)Cc2cc(NC(=O)Nc3ccc(F)cc3)ccc2O[C@H]1CN(C)C`, which outcome is on record?
Answer: inactive

Question: `COc1ccc(S(=O)(=O)Nc2ccc3c(c2)C(=O)N([C@@H](C)CO)C[C@H](C)[C@H](CN(C)Cc2ccc(C(F)(F)F)cc2)OCCCC[C@@H](C)O3)cc1` was tested. Which outcome did it give?
Answer: inactive

Question: `CCCC(=O)Nc1ccc2c(c1)OC[C@H](C)N(Cc1ccccc1)C[C@@H](C)[C@H](OC)CN(C)C2=O` was tested. Which outcome did it give?
Answer: inactive

Question: For `O=C(CSc1nnc(-c2ccco2)n1-c1ccccc1)Nc1ccc(F)cc1`, which outcome is on record?
Answer: inactive

Question: With `CCOC(=O)N(C)C[C@H]1OCc2ccccc2-c2ccccc2C(=O)N([C@H](C)CO)C[C@@H]1C` as the compound, how does the outcome read?
Answer: inactive

Question: How did the outcome turn out when `COc1ccc(S(=O)(=O)N(C)C[C@H]2Oc3ccc(NC(=O)NC4CCCCC4)cc3C(=O)N([C@H](C)CO)C[C@@H]2C)cc1` was run?
Answer: inactive

Question: Which outcome does the source give for `CCCNC(=O)N1CC(=O)N2[C@H](CO)[C@@H](c3ccc(-c4ccc(F)cc4)cc3)[C@@H]2C1` here?
Answer: inactive

Question: With `CN(C)C(=O)c1cccc(-c2ccc([C@@H]3[C@@H](CO)N4CCCCN(S(C)(=O)=O)C[C@H]34)cc2)c1` as the compound, how does the outcome read?
Answer: inactive

Question: For `O=C(C1CCCC1)N1CC2(C1)[C@H](c1ccccc1)[C@@H](CO)N2Cc1ccc(Cl)cc1`, which outcome is on record?
Answer: inactive

Question: For `COc1ccc(S(=O)(=O)N2CCCCN3[C@H](CO)[C@H](c4ccc(C#CC(C)C)cc4)[C@H]3C2)cc1`, which outcome is on record?
Answer: inactive

Question: For `C[C@H](CO)N1C[C@H](C)[C@H](CN(C)Cc2ccc(-c3ccccc3)cc2)OCc2ccccc2-c2ccccc2C1=O`, which outcome is on record?
Answer: inactive
